Rtt109 HAT inh – inhibitors of Candida albicans Rtt109/Vps75 histone acetyltransferase. Q5AAJ8. purified Rtt109/Vps75, ThioGlo CoA-SH fluorescence, 4 h. inhibition, % at 34.9 µM. 330,000 tested, 0.16% active. AID 540336;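 active = inhibition of at least 50% in every replicate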
DENV2 CPE rescue – DENV2-induced cell death inhibition | DENV2-infected cells, cytopathic effect rescue, plate reader | CPE inhibition, % at 9.99 µM | 350,000 tested, 1.7% active; in the data active = CPE inhibition above about 20%, passing the limit was not always enough; tested in BHK-21 cells;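 also: 0% = median of neutral control wells and 100% = median of positive control wells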
ERp5 block – ERp5 (human) disulfide isomerase inhibition | Q15084 | ERp5 insulin aggregation, absorbance 650 nm, 90 min | inhibition, % at 9.99 µM | 350,000 tested, 0.05% active;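 active = mean replicate inhibition above about 25%, with every replicate also reaching it, limit read from the data, passing the limit was not always enough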
Target sequence (Q15084 whole entry, looked up): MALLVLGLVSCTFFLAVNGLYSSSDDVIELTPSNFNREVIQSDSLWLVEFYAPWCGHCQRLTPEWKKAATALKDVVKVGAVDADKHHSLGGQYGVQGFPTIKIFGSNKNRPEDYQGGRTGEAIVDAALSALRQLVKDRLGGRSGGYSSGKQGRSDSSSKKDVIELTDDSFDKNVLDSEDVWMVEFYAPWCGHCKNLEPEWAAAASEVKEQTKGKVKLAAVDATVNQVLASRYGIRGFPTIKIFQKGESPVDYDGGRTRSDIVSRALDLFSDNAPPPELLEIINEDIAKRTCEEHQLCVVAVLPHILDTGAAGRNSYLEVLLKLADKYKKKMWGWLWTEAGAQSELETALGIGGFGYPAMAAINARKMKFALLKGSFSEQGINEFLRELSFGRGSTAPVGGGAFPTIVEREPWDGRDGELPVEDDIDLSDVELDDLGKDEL
SIRT5 block – inhibitors of human sirtuin-5 desuccinylase; Purified SirT5, succinyl-peptide AMC, trypsin-coupled fluorescence; inhibition, % at 15 µM; 330,000 tested, 1.1% active; in the data active = inhibition above about 15%
PDI turbidity – inhibitors of human protein disulfide isomerase. P07237. PDI insulin aggregation turbidity, A650, 90 min. inhibition, % at 10 µM. 350,000 tested, 0.052% active;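 active = mean inhibition across replicates of 30% or more, whatever share of single replicates reach that level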
The depositor's hits bear a star; ? = inconclusive; · = no result shown; ! = not active in a repeat. An excerpt weighted towards active compounds, which were near 2.3% of everything screened.

SMILES	Rtt109 HAT inh	DENV2 CPE rescue	ERp5 block	SIRT5 block	PDI turbidity
O=C(Cc1ccc(NC(=O)C2CCCN(C(=O)C3CC3)C2)cc1)Nc1cccc(C(=O)N2CCCC2)c1 (configuration not stated)	-5	62*	4	-3	-16
C[C@@H]1CN([C@H](C)CO)C(=O)c2cc(C#CCN(C)C)cnc2O[C@H]1CN(C)Cc1cccc(C(=O)O)c1	·	30*	0	1	·
COc1ccc2c3c([nH]c2c1)[C@H](CO)N(C(=O)C1CCCC1)CC31CN(C(=O)c2ccncc2)C1	·	-3	-2	1	·
C/C=C/c1cnc2c(c1)C(=O)N([C@H](C)CO)C[C@H](C)[C@H](CN(C)C(=O)Nc1ccccc1F)O2	·	0	-3	-1	·
C[C@@H]1CN([C@@H](C)CO)S(=O)(=O)c2ccc(C3=CCCC3)cc2O[C@@H]1CN(C)Cc1ccccc1	·	-1	0	11	·
C[C@H]1CN([C@@H](C)CO)C(=O)Cc2cc(NS(=O)(=O)c3cn(C)cn3)ccc2O[C@@H]1CN(C)Cc1ccc(C(=O)Nc2ccccc2N)cc1	·	21*	5	·	·
O=C(C[C@H]1CC[C@H](NC(=O)c2ccncc2)[C@H](CO)O1)NCC1CC1	·	0	3	-3	·
COc1cccc(-c2ccc([C@@H]3[C@H]4CN(CC5CC5)CCCCN4[C@H]3CO)cc2)c1	·	58*	6	-3	·
C[C@@H]1CN([C@H](C)CO)C(=O)CCCn2nncc2CO[C@@H]1CN(C)C(=O)CCCN(C)C	·	0	-2	-3	·
C[C@@H]1CCCCO[C@H](CN(C)C(=O)C2CCCCC2)[C@H](C)CN([C@@H](C)CO)C(=O)c2cc(NC(=O)Nc3ccccc3)ccc2O1	·	-7	5	7	·
CCCNC(=O)N1[C@H](CO)[C@H](c2ccccc2)[C@@H]1CNC(=O)c1ccc(F)cc1	·	104*	·	·	·
CC(C)CC#Cc1ccc2c(c1)O[C@H](CN(C)C(=O)CC1CC1)[C@H](C)CN([C@@H](C)CO)S2(=O)=O	·	8	-5	18*	·
C[C@@H]1CN([C@@H](C)CO)C(=O)Cc2cc(NC(=O)CCN3CCOCC3)ccc2O[C@H]1CN(C)CC1CC1	·	-8	-4	0	·
CCOC(=O)N1CCN(C(=O)c2cc3cc(C)ccc3[nH]2)CC1	-10	-15	3	2	-2
CC(C)CC#Cc1ccc2c(c1)O[C@H](CN(C)C(=O)c1cnccn1)[C@@H](C)CN([C@H](C)CO)S2(=O)=O	·	-2	9	1	·
COc1ccc(NC(=O)Nc2ccc3c(c2)OC[C@H](C)NC[C@@H](C)[C@H](OC)CN(C)C3=O)cc1	·	-5	2	1	·
O=C(CC1CC1)Nc1ccc2c(c1)[C@H]1C[C@H](CC(=O)NC3CCCCC3)O[C@@H](CO)[C@H]1O2	·	10	-6	2	·
COc1ccc(-c2ccc3n(c2=O)C[C@H]2[C@H](CO)[C@@H](C(=O)NCCN4CCCCC4)N(C)[C@@H]32)cc1	·	34*	-2	-28	·
C[C@H](CO)N1C[C@H](C)[C@@H](CN(C)C(=O)Nc2ccc(C(F)(F)F)cc2)Oc2ccc(NC(=O)Nc3ccc(F)cc3)cc2CC1=O	·	-2	·	·	·
Cc1cccc(S(=O)(=O)N(C)C[C@H]2OCc3cnnn3CCCC(=O)N([C@H](C)CO)C[C@@H]2C)c1	·	?	-1	21*!	-3
Nc1cccc2c(O)cc(S(=O)(=O)O)cc12	12	·	·	·	-9
C[C@@H]1CN([C@H](C)CO)C(=O)c2cc(NC(=O)CCCN(C)C)ccc2O[C@@H](C)CCCCO[C@H]1CN(C)C(=O)Nc1cccc2ccccc12	·	-12	-2	-8	·
CCN1CCN(C(=O)/C=C/c2ccc3c(c2)OCO3)CC1	3	11	-1	9	8
N#C[C@@H]1[C@H](c2ccc(-c3cncnc3)cc2)[C@@H](CO)N1C(=O)CN1CCOCC1	·	50*	-3	1	·
COc1ccc(NC(=O)N[C@@H]2CC[C@@H](CCNS(=O)(=O)c3cccc(Cl)c3)O[C@@H]2CO)cc1	·	114*	-1	4	·
C/C=C/c1ccc([C@@H]2[C@H](CO)N(C(=O)Cc3ccncc3)[C@H]2CNC(C)=O)cc1	·	31*	·	·	·
Cc1nc(C(=O)NC2CCOCC2)sc1C1(C)CC(c2cccc([N+](=O)[O-])c2)=NO1 (configuration not stated)	8	44*	1	0	6
C[C@@H](CSc1ccc(Br)cc1)CN1CC[C@H](NC(=O)OCc2ccccc2)CCC1=O	2	75*	0	4	10
CCC(=O)Nc1ccc2c(c1)OC[C@@H](C)N(C(C)=O)C[C@H](C)[C@@H](OC)CN(C)C2=O	·	-6	-1	-4	·
